Compound activity (PubChem BioAssay)
USP8 block = inhibitors of human USP8 deubiquitinase | P40818 | purified USP8, Ub-rhodamine cleavage fluorescence, 30 min | inhibition, % at 20 µM | 47,000 tested, 4.2% active | AID 1645853
USP7 block = inhibitors of human USP7 deubiquitinase; 47,000 tested, 0.3% active; Q93009; AID 1645854; purified USP7, Ub-rhodamine cleavage fluorescence; inhibition, % at 20 µM
USP10 block = human USP10 deubiquitinase inhibition; Q14694; inhibition, % at 20 µM; AID 1645856; purified USP10, Ub-rhodamine fluorescence, 60 min; 47,000 tested, 1.1% active
USP28 inh = blocks human USP28 ubiquitin-rhodamine cleavage; purified USP28, Ub-rhodamine cleavage fluorescence, 30 min; Q96RU2; inhibition, % at 25 µM; 47,000 tested, 3% active
USP30 inh = human USP30 deubiquitinase inhibition. 47,000 tested, 5.3% active. purified USP30, Ub-rhodamine cleavage fluorescence. inhibition, % at 25 µM. Q70CQ3
USP17 block = blocks human USP17 ubiquitin-rhodamine cleavage | AID 1645855 | inhibition, % at 50 µM | 47,000 tested, 6.5% active | A8MUK1 | purified USP17, Ub-rhodamine cleavage fluorescence, 3 h
Target sequence (A8MUK1 whole entry, looked up): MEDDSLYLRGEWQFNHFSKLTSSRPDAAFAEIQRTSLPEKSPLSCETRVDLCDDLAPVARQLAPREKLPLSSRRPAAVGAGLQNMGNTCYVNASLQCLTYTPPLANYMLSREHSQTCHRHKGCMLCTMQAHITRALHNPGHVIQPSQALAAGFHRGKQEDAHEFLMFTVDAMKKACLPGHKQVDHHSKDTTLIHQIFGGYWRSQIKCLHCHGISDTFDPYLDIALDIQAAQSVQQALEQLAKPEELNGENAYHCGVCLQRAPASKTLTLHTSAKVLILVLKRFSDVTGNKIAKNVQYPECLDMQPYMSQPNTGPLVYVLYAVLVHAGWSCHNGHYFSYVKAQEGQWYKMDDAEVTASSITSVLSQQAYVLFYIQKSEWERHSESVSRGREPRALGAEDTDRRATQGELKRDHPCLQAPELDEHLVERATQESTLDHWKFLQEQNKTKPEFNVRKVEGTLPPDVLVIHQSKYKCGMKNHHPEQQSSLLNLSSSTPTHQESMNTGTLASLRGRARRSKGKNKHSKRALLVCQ
A number is an active result; . = inactive; / = not tested or not shown. An excerpt weighted towards active compounds, which were near 13% of everything screened. Cut-off read from the data, not from the text of the source: active = inhibition above about 30%; inactive = the rest.

SMILES | USP8 block | USP7 block | USP10 block | USP28 inh | USP30 inh | USP17 block
COCCn1c(SC)nc2ccccc2c1=O | . | . | . | . | . | .
Cn1ncc2c(N3CCC(C4CCCCCN4C(=O)C4CC4)CC3)ncnc21 (centres undefined) | . | . | . | . | . | .
O=C(Cc1cc(-c2ccc(F)cc2)on1)Nc1ccccc1C(F)(F)F | . | . | . | . | . | 39
Cc1nc2cc(N3CC(C(=O)NCc4ccccc4)CC3=O)ccc2o1 (centres undefined) | . | . | . | . | . | .
CC(=O)CSc1nc2sc3c(c2c(=O)n1-c1ccccc1)CCCC3 | . | . | . | . | 30 | .
Cn1c(=O)n(Cc2ccc(OC(F)(F)F)cc2)c2cncnc21 | . | . | . | . | . | .
O=C(N[C@H]1[C@H](O)[C@H](O)C[C@@H]1c1ccncc1)C1CC1 | . | . | . | . | . | .
CC(C)(C)c1ccc(S(=O)(=O)N2CCN(Cc3nc4ccccc4c(=O)[nH]3)CC2)cc1 | . | . | . | . | . | .
O=C(NCc1ccc2c(c1)OCO2)c1nn(C23CC4CC(CC(C4)C2)C3)cc1[N+](=O)[O-] | . | . | . | . | 62 | .
C(=C\c1nc(-c2cccc(-c3ccn[nH]3)c2)no1)/c1ccco1 | 35 | 31 | . | . | . | .
Cc1cc(C)nc(SCc2cc(=O)n3[nH]c(C)c(-c4ccccc4)c3n2)n1 | . | . | . | . | 46.2 | .
COc1ccc(-c2cc(C(=O)Nc3n[nH]c4nc(C)ccc34)[nH]n2)c(OC)c1 | 56 | . | . | . | . | 32
O=C(NCCc1ccccc1)c1nc(-c2ccc3cc[nH]c3c2)no1 | . | . | . | . | . | 48
O=C(Nc1cnn(-c2ncncc2N2CCCCC2)c1)c1ccc2c(c1)OCO2 | . | . | . | . | . | .
O=C(COC(=O)c1ccc2[nH]c3c(c2c1)CCCC3)Nc1ccccc1Cl | . | . | . | . | . | .
COc1ccc(CCNC(=O)c2cnc3c(-c4cccc(C)c4)c(C)nn3c2C)cc1OC | . | . | . | 39 | . | .
CCc1ccc(NC(=O)Cn2c(=O)n(Cc3ccccc3)c(=O)c3nn(CC)cc32)cc1 | 98.2 | 32.1 | 56.2 | . | 77.7 | 73.4
Cc1noc(-c2ccc(N3CCCC(C(=O)NCc4ccc(F)cc4)C3)nc2)n1 (centres undefined) | . | . | . | . | . | 57.9
CC1CCN(Cc2nnc(-c3cn(CC(=O)N4CCCCCC4)c4ccccc34)o2)CC1 | . | . | . | . | . | .
O=C(NCc1ccc(F)cc1)C1CCN(c2cnc(N3CCCCC3)nc2)CC1 | . | . | . | 69.2 | . | .
O=C1C(=O)N(CCN2CCOCC2)C(c2ccc(F)cc2)C1=C(O)c1ccccc1 (centres undefined) | . | . | . | . | . | .
Cc1cccc(Nc2nc(C)c(C(=O)NCc3cccnc3)s2)n1 | . | . | . | . | . | .
Cc1nnc(-c2ccc3ccn(CC(=O)N4CCCc5ccccc54)c3c2)o1 | 91.5 | . | 85.3 | / | / | 85.9
O=C(Nc1nnc(C2CCCCC2)s1)C1CC(=O)N(c2ccc3c(c2)OCCO3)C1 (centres undefined) | . | . | . | . | . | .
Cc1cc(C(=O)N2CCN(c3ccnc(N4CCN(C(C)C)CC4)n3)CC2)n(C(C)(C)C)n1 | . | . | . | . | . | /
SMILES | USP8 block | USP7 block | USP10 block | USP28 inh | USP30 inh | USP17 block
O=C(NCc1ccc(Cl)cc1)[C@@H]1Cc2nc[nH]c2CN1Cc1ccc(Cl)cc1 | 50 | . | . | . | . | .
CCOc1ccccc1C(=O)Nc1cc2c3c(c1)CCN3C(=O)CC2 | . | . | . | . | . | .
Fc1ccc(CNc2nn3c(-c4cccnc4)cnc3s2)cc1 | . | . | . | . | . | .
CCn1ccc2c(cc(C(=O)Nc3ccccc3F)n2C)c1=O | . | . | . | 74 | . | .
O=C(Nc1cccnc1)c1c(O)c2cccc3c2n(c1=O)CCC3 | . | . | . | . | . | .
COc1ccccc1Nc1ncc2c(n1)CC(C)CC2=O (centres undefined) | . | . | . | . | . | .
CNc1nc2c(c(=O)n1Cc1ccccc1)CN(C(=O)Nc1ccccc1)CC2 | . | . | . | . | . | .
O=C(c1ccccc1)N1CCCC1c1cnc(-c2ncc[nH]2)cn1 (centres undefined) | . | . | . | . | . | .
